Data reported in PubChem BioAssay (Tox21).
Several values for one entry are separate records, joined by “and”; a condition that tells them apart may be missing. Equal entries are not always repeated. Inconclusive results are not listed. Entries that show only a call come without a potency. Activity calls are given as the source filed them. Unless noted, calls come from the whole dose curve; as a rule, active = well fitted curve in the direction sought with a large enough effect in the repeat runs; inconclusive = weak or mixed curves; inactive = no such curve, though single readings can be large; an effect the other way counts as inactive or inconclusive.

How the values were obtained:
[1] = qHTS assay to identify small molecule that activate the aryl hydrocarbon receptor (AhR) signaling pathway - cell viability counter screen (AID 743086);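 note: HepG2 liver cells carrying the AhR DRE luciferase reporter; series mostly up to about 70 µM; nearly all actives have a fitted effect of over 45% in size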
Method in brief: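 Cytotoxicity counter screen: CellTiter-Fluor signal (30 min, 37 C) in 4000 HepG2 cells/well carrying the DRE-luciferase reporter, following 24 h compound exposure at 37 C.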

[2] = target: Peroxisome proliferator-activated receptor gamma (Homo sapiens) (UniProt P37231); assay: qHTS assay to identify small molecule agonists of the peroxisome proliferator-activated receptor gamma (PPARg) signaling pathway (AID 743094; active = well fitted activation curve with a large enough effect in the signal ratio in the repeat runs, not every such curve was filed as active; the % refers to the signal ratio; note: potency is the fitted concentration of half-maximal effect)
Method in brief: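 Stably transfected HEK293H cells (GeneBLAzer PPARg UAS-bla) were incubated with test substances for 17 h at 37C after a 5 h pre-incubation; beta-lactamase activity was then detected by FRET substrate fluorescence.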

[3] = qHTS assay to identify small molecule antagonists of the peroxisome proliferator-activated receptor gamma (PPARg) signaling pathway - cell viability counter screen (AID 743194); settings: Potency: co-treated with 50 nM rosiglitazone unless noted; note: nearly all actives have a fitted effect of over 55% in size; note: potency is the fitted concentration of half-maximal effect
Method in brief: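 Viability was measured as CellTiter-Glo luminescence in GeneBLAzer PPARg UAS-bla HEK293H cells. These cells had been exposed 17 h at 37 C to compounds together with rosiglitazone at 50 nM final, with the beta-lactamase readout taken in the same wells.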

[4] = qHTS assay for small molecule agonists of the antioxidant response element (ARE) signaling pathway (AID 743202; active = well fitted activation curve with a large enough effect in the signal ratio in the repeat runs, not every such curve was filed as active; the % refers to the signal ratio; note: potency is the fitted concentration of half-maximal effect)
Method in brief: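 Quantitative high-throughput format in HepG2 cells bearing an integrated ARE-beta-lactamase reporter. Compound exposure lasted 16 h at 37 C, and fluorescence was read 2 h after adding LiveBLAzer B/G substrate at room temperature.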

[5] = qHTS assay for small molecule agonists of the antioxidant response element (ARE) signaling pathway - cell viability counter screen (AID 743203; calls by dose curve; note: nearly all actives have a fitted effect of over 55% in size; note: potency is the fitted concentration of half-maximal effect)
Method in brief: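 Cells (ARE-bla HepG2, 2,000/well) receive DMSO-dissolved compounds after a 5 hrs rest. Plates incubate 16 hrs at 37C/5% CO2. CellTiter-Glo luminescence is then recorded after 30 min at room temperature.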

[6] = qHTS assay for small molecule activators of the heat shock response signaling pathway - cell viability counter screen (AID 743209); note: nearly all actives have a fitted effect of over 50% in size; note: potency is the fitted concentration of half-maximal effect
Method in brief: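 Quantitative HTS format, Tox21 10K library. HeLa cells carrying an HSE-driven beta-lactamase reporter were treated 5 h at 37 C, then assessed for viability by CellTiter-Glo luminescence.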

[7] = qHTS assay to identify small molecule agonists of the farnesoid-X-receptor (FXR) signaling pathway - cell viability counter screen (AID 743218); note: nearly all actives have a fitted effect of over 45% in size; note: potency is the fitted concentration of half-maximal effect
Method in brief: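 In GeneBLAzer FXR-UAS-bla HEK 293T cells, compounds act for 16 h at 37 C. Cell viability is then scored in the reporter wells by CellTiter-Glo, 30 min at RT, luminescence.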

[8] = target: Bile acid receptor (Homo sapiens) (UniProt Q96RI1); assay: qHTS assay to identify small molecule agonists of the farnesoid-X-receptor (FXR) signaling pathway (AID 743220; active = well fitted activation curve with a large enough effect in the signal ratio in the repeat runs, not every such curve was filed as active; the % refers to the signal ratio)
Method in brief: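 Beta-lactamase reporter under UAS control in GeneBLAzer FXR HEK 293T cells (5000/well) measured with LiveBLAzer FRET substrate after 2 h at room temperature. Compound exposure lasted 16 h at 37C.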

[9] = qHTS assay to identify small molecule antagonists of the farnesoid-X-receptor (FXR) signaling pathway - cell viability counter screen (AID 743221; active = well fitted cell-killing curve with a large enough effect in the repeat runs, not every such curve was filed as active; note: nearly all actives have a fitted effect of over 50% in size; note: potency is the fitted concentration of half-maximal effect)
Method in brief: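 In GeneBLAzer FXR-UAS-bla HEK 293T cells stimulated with 50 uM chenodeoxycholic acid (final), compounds acted for 16 h at 37 C. Viability was assessed afterwards by CellTiter-Glo luminescence.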

[10] = target: Vitamin D3 receptor (Homo sapiens) (UniProt P11473); assay: qHTS assay to identify small molecule agonists of the vitamin D receptor (VDR) signaling pathway (AID 743222; calls by dose curve)
Method in brief: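 Agonist activity measured in VDR-bla reporter cells. Exposure 16 h, 37C, 5% CO2; detection by B/G FRET substrate, 2 h RT.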

[11] = target: Aryl hydrocarbon receptor (Homo sapiens) (UniProt P35869); assay: qHTS assay to identify small molecule that activate the aryl hydrocarbon receptor (AhR) signaling pathway (AID 743085); note: nearly all actives have a fitted effect of over 15% in size; note: potency is the fitted concentration of half-maximal effect;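 for activation: HG2L7.5c1 human HepG2 liver cells with stably integrated DRE-driven firefly reporter; series mostly up to about 70 µM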
Method in brief: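 24 h compound exposure, 37C, HepG2-derived HG2L7.5c1 cells with DRE-responsive luciferase. Readouts: fluorescence viability, then luminescence at room temperature after 30 min.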

[12] = qHTS assay for small molecule activators of the heat shock response signaling pathway (AID 743210; active = well fitted activation curve with a large enough effect in the signal ratio in the repeat runs, with a control signal flat, not every such curve was filed as active; the % refers to the signal ratio;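 note: HeLa cells with beta-lactamase reporter driven by heat shock elements; series mostly up to about 63 µM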)
Method in brief: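 HeLa HSE-bla cells, overnight plating; cpd in DMSO 5 h, 37 C; LiveBLAzer B/G FRET substrate 2.5 h RT; fluorescence intensity read.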

[13] = qHTS assay to identify small molecule agonists of the peroxisome proliferator-activated receptor delta (PPARd) signaling pathway - cell viability counter screen (AID 743211); note: nearly all actives have a fitted effect of over 55% in size; note: potency is the fitted concentration of half-maximal effect
Method in brief: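 Luminescent ATP viability assay (CellTiter-Glo, 30 min RT) in UAS-bla HEK293H cells carrying the PPAR delta reporter construct, 3000 cells/well, after a 17 h compound treatment at 37 C.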

[14] = target: Peroxisome proliferator-activated receptor delta (Homo sapiens) (UniProt Q03181); assay: qHTS assay to identify small molecule agonists of the peroxisome proliferator-activated receptor delta (PPARd) signaling pathway (AID 743212; calls by dose curve)
Method in brief: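 HEK293H PPARd-bla cells; 5 h preincubation 37 C/5% CO2; compound (DMSO) 37 C; LiveBLAzer B/G FRET substrate 2 h RT; fluorescence intensity.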

[15] = target: Peroxisome proliferator-activated receptor delta (Homo sapiens) (UniProt Q03181); assay: qHTS assay to identify small molecule antagonists of the peroxisome proliferator-activated receptor delta (PPARd) signaling pathway (AID 743215; active = well fitted inhibition curve with a large enough effect in the signal ratio in the repeat runs, not every such curve was filed as active; the % refers to the signal ratio;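 note: cells stimulated with agonist L165041 at 300 nM final during compound exposure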; note: potency is the fitted concentration of half-maximal effect)
Method in brief: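 Antagonist-mode beta-lactamase reporter screen: HEK293H cells with UAS-bla under PPARd control, stimulated by 300 nM L165041 (final) alongside test compound for 17 h at 37 C, then FRET fluorescence after 2 h substrate incubation.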

[16] = target: Bile acid receptor (Homo sapiens) (UniProt Q96RI1); assay: qHTS assay to identify small molecule antagonists of the farnesoid-X-receptor (FXR) signaling pathway (AID 743217; active = well fitted inhibition curve with a large enough effect in the signal ratio in the repeat runs, not every such curve was filed as active; the % refers to the signal ratio)
Method in brief: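 Beta-lactamase reporter under UAS control in HEK 293T cells; compound exposure 16 h at 37 °C in the presence of chenodeoxycholic acid (50 uM final); signal from B/G FRET substrate after 2 h at room temperature.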

[17] = qHTS assay to identify small molecule agonists of the vitamin D receptor (VDR) signaling pathway - cell viability counter screen (AID 743224); note: nearly all actives have a fitted effect of over 50% in size; note: potency is the fitted concentration of half-maximal effect
Method in brief: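 VDR-bla cell line, quantitative HTS format; 16 h compound incubation (37C, 5% CO2); ATP-based CellTiter-Glo luminescence measured in the reporter assay wells.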

[18] = qHTS assay to identify small molecule antagonists of the peroxisome proliferator-activated receptor delta (PPARd) signaling pathway - cell viability counter screen (AID 743213); note: nearly all actives have a fitted effect of over 50% in size; note: potency is the fitted concentration of half-maximal effect
Method in brief: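 HEK293H cells with the PPARd UAS-bla reporter, co-treated 17 h at 37 C with compounds and L165041 (300 nM final), were lysed with CellTiter-Glo. Luminescence indicated viable cell content.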

[19] = target: Peroxisome proliferator-activated receptor gamma (Homo sapiens) (UniProt P37231); assay: qHTS assay to identify small molecule antagonists of the peroxisome proliferator-activated receptor gamma (PPARg) signaling pathway (AID 743191; calls by dose curve; note: series mostly up to about 63 µM; nearly all actives have a fitted effect of over 30% in size)
Method in brief: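 Beta-lactamase reporter under UAS control in HEK293H PPARg-bla cells; compound treatment 17 h at 37C. Read-out: fluorescence intensity after 1 h room-temperature incubation with LiveBLAzer B/G FRET substrate.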

[20] = target: Vitamin D3 receptor (Homo sapiens) (UniProt P11473); assay: qHTS assay to identify small molecule antagonists of the vitamin D receptor (VDR) signaling pathway (AID 743223; active = well fitted inhibition curve with a large enough effect in the signal ratio in the repeat runs, not every such curve was filed as active; the % refers to the signal ratio; note: potency is the fitted concentration of half-maximal effect)
Method in brief: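 Agonist 1alpha,25-dihydroxyvitamin D3 (3 nM in well) was added with each compound to VDR-bla cells preincubated 4 h. Cells stood 16 h at 37C, then FRET substrate 2 h at room temperature; fluorescence intensity recorded.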

Chain of Peroxisome proliferator-activated receptor delta (Homo sapiens) (Q03181 whole entry, looked up): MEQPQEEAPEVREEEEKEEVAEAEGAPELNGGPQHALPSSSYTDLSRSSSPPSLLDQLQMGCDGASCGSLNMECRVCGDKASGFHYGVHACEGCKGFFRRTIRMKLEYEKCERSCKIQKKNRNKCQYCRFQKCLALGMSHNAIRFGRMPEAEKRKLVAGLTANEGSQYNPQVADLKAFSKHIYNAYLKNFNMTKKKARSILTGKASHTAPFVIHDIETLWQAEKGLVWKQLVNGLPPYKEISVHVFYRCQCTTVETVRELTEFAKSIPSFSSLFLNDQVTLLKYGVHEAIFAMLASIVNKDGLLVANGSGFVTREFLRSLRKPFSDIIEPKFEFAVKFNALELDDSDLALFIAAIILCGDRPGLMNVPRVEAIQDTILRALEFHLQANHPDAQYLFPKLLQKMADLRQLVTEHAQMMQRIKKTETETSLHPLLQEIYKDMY
Chain of Peroxisome proliferator-activated receptor gamma (Homo sapiens) (P37231 whole entry, looked up): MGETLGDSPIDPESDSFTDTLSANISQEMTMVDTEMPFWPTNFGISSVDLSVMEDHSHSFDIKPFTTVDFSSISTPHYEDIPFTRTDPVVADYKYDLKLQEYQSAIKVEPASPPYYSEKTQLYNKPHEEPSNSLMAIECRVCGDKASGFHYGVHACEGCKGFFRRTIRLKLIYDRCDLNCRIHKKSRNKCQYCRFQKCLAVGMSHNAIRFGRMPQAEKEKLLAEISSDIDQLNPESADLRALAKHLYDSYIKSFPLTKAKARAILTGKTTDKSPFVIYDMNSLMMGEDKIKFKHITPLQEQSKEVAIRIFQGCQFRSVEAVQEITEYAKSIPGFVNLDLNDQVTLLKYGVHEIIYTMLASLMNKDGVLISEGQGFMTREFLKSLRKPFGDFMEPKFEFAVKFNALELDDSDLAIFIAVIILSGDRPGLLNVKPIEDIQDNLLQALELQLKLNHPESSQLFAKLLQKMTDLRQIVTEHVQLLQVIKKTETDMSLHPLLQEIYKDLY
Chain of Vitamin D3 receptor (Homo sapiens) (P11473 whole entry, looked up): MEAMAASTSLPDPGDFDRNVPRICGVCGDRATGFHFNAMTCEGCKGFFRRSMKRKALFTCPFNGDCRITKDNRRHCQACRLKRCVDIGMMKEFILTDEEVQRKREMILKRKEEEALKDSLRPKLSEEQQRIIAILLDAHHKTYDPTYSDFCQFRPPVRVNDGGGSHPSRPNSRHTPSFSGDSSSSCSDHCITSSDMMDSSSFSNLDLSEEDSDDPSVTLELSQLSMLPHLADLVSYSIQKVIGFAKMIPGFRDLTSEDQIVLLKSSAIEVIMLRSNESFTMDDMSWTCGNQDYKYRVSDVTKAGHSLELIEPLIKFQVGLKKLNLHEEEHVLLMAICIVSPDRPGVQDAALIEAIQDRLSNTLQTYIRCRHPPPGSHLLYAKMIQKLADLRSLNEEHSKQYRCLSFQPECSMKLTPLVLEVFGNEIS
Chain of Bile acid receptor (Homo sapiens) (Q96RI1 whole entry, looked up): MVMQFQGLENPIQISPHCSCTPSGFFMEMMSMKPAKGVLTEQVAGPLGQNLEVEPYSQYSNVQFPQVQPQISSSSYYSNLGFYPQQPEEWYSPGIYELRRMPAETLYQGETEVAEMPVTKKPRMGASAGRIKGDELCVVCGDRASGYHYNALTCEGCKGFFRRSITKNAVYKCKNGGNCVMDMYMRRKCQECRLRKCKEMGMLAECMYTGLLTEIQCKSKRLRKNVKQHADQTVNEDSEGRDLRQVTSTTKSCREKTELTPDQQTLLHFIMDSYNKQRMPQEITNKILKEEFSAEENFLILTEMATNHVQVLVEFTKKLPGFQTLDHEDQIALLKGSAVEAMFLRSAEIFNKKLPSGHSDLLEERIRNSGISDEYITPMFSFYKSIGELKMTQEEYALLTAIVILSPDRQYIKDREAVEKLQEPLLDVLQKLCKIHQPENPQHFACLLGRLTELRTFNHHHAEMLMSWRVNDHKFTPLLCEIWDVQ
Chain of Aryl hydrocarbon receptor (Homo sapiens) (P35869 whole entry, looked up): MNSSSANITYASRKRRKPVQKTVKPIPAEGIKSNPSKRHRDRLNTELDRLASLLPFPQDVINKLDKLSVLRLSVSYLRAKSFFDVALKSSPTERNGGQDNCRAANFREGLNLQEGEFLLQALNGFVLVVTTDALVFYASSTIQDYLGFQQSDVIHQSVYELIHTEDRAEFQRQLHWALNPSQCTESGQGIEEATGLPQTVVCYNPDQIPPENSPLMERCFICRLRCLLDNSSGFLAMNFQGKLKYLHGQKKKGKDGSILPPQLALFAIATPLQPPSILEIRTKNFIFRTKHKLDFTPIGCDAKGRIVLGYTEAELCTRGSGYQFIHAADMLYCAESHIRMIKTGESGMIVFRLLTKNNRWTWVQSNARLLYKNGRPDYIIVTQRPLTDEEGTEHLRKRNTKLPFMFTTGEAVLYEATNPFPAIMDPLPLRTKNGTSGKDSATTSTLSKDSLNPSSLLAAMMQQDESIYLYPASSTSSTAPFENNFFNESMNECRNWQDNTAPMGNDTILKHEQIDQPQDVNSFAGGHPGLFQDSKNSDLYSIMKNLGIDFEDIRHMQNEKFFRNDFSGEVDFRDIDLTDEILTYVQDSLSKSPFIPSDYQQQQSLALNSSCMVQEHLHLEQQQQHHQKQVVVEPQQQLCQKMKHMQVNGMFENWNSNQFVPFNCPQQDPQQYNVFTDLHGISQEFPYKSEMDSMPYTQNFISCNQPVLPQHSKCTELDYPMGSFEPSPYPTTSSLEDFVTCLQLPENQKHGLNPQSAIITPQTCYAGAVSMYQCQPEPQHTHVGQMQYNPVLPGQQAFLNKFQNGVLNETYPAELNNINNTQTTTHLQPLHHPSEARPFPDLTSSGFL

Structure (SMILES) | Potency [1] | Potency [2] | Potency [3] | Potency [4] | Potency [5] | Potency [6] | Potency [7] | Potency [8] | Potency [9] | Potency [10] | Potency [11] | Potency [12] | Potency [13] | Potency [14] | Potency [15] | Potency [16] | Potency [17] | Potency [18] | Potency [19] | Potency [20]
Cc1cc(C2CC2)nc(Nc2ccccc2)n1 | inactive | inactive | inactive | 27.3 µM (active) | inactive | inactive | inactive | inactive | inactive | inactive |  |  |  |  |  |  |  |  |  | 
CNC(=O)CSP(=O)(OC)OC |  | inactive |  |  | inactive | inactive | inactive | inactive | inactive |  | inactive | inactive | inactive | inactive | inactive | inactive | inactive |  |  | 
c1ccc(N=NNc2ccccc2)cc1 |  |  | inactive | 9.69 µM (active) | inactive | inactive | inactive |  | inactive |  | 10 µM (active) and 34.4 µM (active) | inactive | 56.8 µM (active) | inactive | inactive |  |  |  |  | 
CCCCCCCc1ccc(O)cc1 |  | inactive | inactive |  |  | inactive |  |  | inactive | inactive | inactive | inactive | 21.9 µM (active) | inactive |  |  |  | inactive |  | 
Cc1ccccc1OP(=O)(Oc1ccccc1C)Oc1ccccc1C | inactive | inactive |  |  |  | inactive | inactive | inactive | inactive |  |  |  |  | inactive |  |  |  |  | inactive | inactive
C=CC(=C)C | inactive | inactive | inactive | inactive | inactive |  | inactive | inactive | inactive | inactive |  |  |  | inactive | inactive | inactive | inactive | inactive | inactive | inactive
O=C1C2(Cl)C3(Cl)C4(Cl)C(Cl)(Cl)C5(Cl)C3(Cl)C1(Cl)C5(Cl)C24Cl (stereo not drawn) |  |  | 38.3 µM (active) |  | 67.5 µM (active) and 58.5 µM (active) | 48.2 µM (active) |  | inactive | 54 µM (active) | inactive | inactive |  | 48.2 µM (active) and 46.9 µM (active) | inactive |  |  | 48.2 µM (active) and 41.8 µM (active) | 54 µM (active) |  | 54 µM (active)
CCC[CH2][Sn]([CH2]CCC)([CH2]CCC)[CH2]CCC |  | 54.9 µM (active) | 19.5 µM (active) |  | 15.4 µM (active) |  | 49 µM (active) |  |  |  | inactive |  | 43.6 µM (active) |  | 15.5 µM (active) |  | 38.9 µM (active) |  |  | 
CCCCCCC[CH2][Sn]([Cl])([Cl])[CH2]CCCCCCC |  |  | 48.9 µM (active) | 0.863 µM (active) | 54.4 µM (active) | 30.9 µM (active) | 11 µM (active) | inactive | 54.9 µM (active) |  | 21.7 µM (active) |  | 24.5 µM (active) |  |  |  |  |  |  | 
